In all, about 48,000 compounds went through this assay and about 13,000 (27%) showed an effect of 50% or more. The list shows a part of the results.

The results in this text go back to ChEMBL document CHEMBL3988442, “University of Dundee, Small-Polar-MMV Screening Library” (2021).

The test concerns Wolbachia pipientis. Put plainly: Anti-Wolbachia Cell-Based Screen. The class given is functional. Particulars: 5 µM. Further details: scale not given: in the data most compounds retested in dose-response had high values.
As to `COc1cccc(C(O)CNC(=O)CC2CCCCC2)c1` (stereo not given), the “Percent Effect” value is given as 1.218%.

With `O=C(O)C(F)(F)F.O=C1CO[C@@H]2CN(C3CCOCC3)C[C@H]2N1Cc1cccc(F)c1`, the “Percent Effect” value is reported as 2.353%.

With `CCc1noc(CN(Cc2ccc3c(c2)OCO3)C2CCCC2)n1`, the “Percent Effect” value is 130.5%.

Turning to `CC(O)CN1CC2(CCC1=O)CCN(Cc1cc(F)ccc1Cl)CC2` (stereo not given), the “Percent Effect” value was determined as 0.5458%.

For `Cc1noc(C)c1CN1CCN(Cc2nc(C3CC3)no2)CC1`, the “Percent Effect” value amounted to -14.96%.

Regarding `COc1ccc(OC)c(C(=O)N2C[C@H]3CC[C@@H]2CN(C)C3)c1`, the “Percent Effect” value was 19.05%.

As for `CN(C)C1CCN(C(=O)c2n[nH]c3c2CCN(CC2CCC2)C3)CC1`, the “Percent Effect” value is on record as 111.2%.

Regarding `Cc1cccc(CN2CCN(C(=O)c3cnc(C)[nH]c3=O)CC2)c1`, the “Percent Effect” value is -2.506%.

On to `CN1[C@H]2CC[C@@H]1CN(C(=O)c1ccc(-c3ccccc3)[nH]1)CC2`, for which the “Percent Effect” value is on record as 114.3%.

Consider `CN1CCOC(CNC(=O)Cc2ccccc2F)C1` (stereo not given), for which the “Percent Effect” value was -10.58%.

Regarding `Cc1ncsc1C(=O)NC1CCN(CC(=O)NCc2ccccc2)CC1`, the “Percent Effect” value amounted to 0.6366%.

Consider `CC1=C(C(=O)NCCc2n[nH]c3c2CCCC3)C(C)NC(=O)N1` (stereo not given), for which the “Percent Effect” value is recorded as 140.8%.

For `COc1c(C(=O)NCc2cccnc2)nnn1Cc1ccc(C)cc1`, the “Percent Effect” value is given as 7.937%.

With `O=C(NCCSC1CCCC1)c1cc(Cl)ccn1`, the “Percent Effect” value is 3.584%.

For `O=C(c1cn(CC(=O)N2CCCC2)c2ccccc12)C1CC1`, the “Percent Effect” value came out at -23.59%.

With `COc1cccc(Cl)c1-c1cc(CN)ccc1F`, the “Percent Effect” value was -5.951%.

With `CCn1cc(SCC(=O)N2CCCC(O)(CO)C2)c2ccccc21` (stereo not given), the “Percent Effect” value is given as -16.21%.

As for `CCOc1ccc(CNC(=O)c2cnc(OC)nc2)cc1`, the “Percent Effect” value is recorded as -7.599%.

On to `CCN(CC)c1ncccc1CNCc1ccc(-c2ccn[nH]2)s1`, for which the “Percent Effect” value is on record as 103.4%.

As for `CC(C)n1nc(CN2CCOCC2)c2c1CN(C(=O)c1ccno1)C2.O=C(O)C(F)(F)F`, the “Percent Effect” value came out at 102.9%.

On to `COc1ccc(CN2CCC3(CC(=O)N(c4cccc(F)c4)C3)C2)cc1.O=C(O)C(F)(F)F` (stereo not given), for which the “Percent Effect” value worked out at 28.15%.

For `COc1ccc(OCC(=O)NS(=O)(=O)c2cc(C)ccc2C)cc1`, the “Percent Effect” value is recorded as 6.123%.

For the molecule `CCN(CC)C(=O)c1ccc(COc2ccccc2C#N)o1`, the “Percent Effect” value was found to be -6.305%.

As to `Cc1cccc(NC(=O)CN(C)C(=O)c2scnc2C)n1`, the “Percent Effect” value is listed as 117.3%.

As for `Cc1cc(NC(=O)CCN2CCn3c(nnc3C3CC3)C2)no1`, the “Percent Effect” value was -0.2298%.

For the molecule `Cc1ncsc1C(=O)N[C@@H](Cc1ccccc1)C(N)=O`, the “Percent Effect” value was 5.528%.

In the case of `CCCSCC(=O)N1CCCC2(CCC(=O)N(CCc3c[nH]cn3)C2)C1` (stereo not given), the “Percent Effect” value is listed as 0.3412%.

Consider `c1ccc(Oc2ccc(CNCC3CNc4ccnn4C3)cn2)cc1` (stereo not given), for which the “Percent Effect” value stood at 117.1%.

As to `Cc1cc(CCC(=O)N2CC[C@H](O)C2)ccc1Br`, the “Percent Effect” value is reported as 2.583%.

On to `O=C(Cc1ccccc1Cl)Nc1ccn(CCN2CCOCC2)n1`, for which the “Percent Effect” value is reported as -48.65%.

On to `Cn1nc(Cn2ccnc2)c2c1CN(C(=O)c1ccc[nH]1)C2`, for which the “Percent Effect” value is -17.57%.

Regarding `CNS(=O)(=O)CC(=O)N1CCC(c2ccc(F)c(F)c2)CC1`, the “Percent Effect” value is reported as -2.799%.

As to `CCCc1nc(CNC(=O)Cc2cc(C)no2)cs1`, the “Percent Effect” value is recorded as -3.893%.

`CC(C)NC(=O)N1CCCC(c2nnc(CN3CCOCC3)n2C)C1` (stereo not given): the “Percent Effect” value was determined as 7.81%.

On to `CN(CC(=O)NCc1ccccn1)CC1CCCN1c1cccnn1` (stereo not given), for which the “Percent Effect” value worked out at -6.159%.
